In ChEMBL document CHEMBL3988442, “University of Dundee, Small-Polar-MMV Screening Library” (2021):
In all, about 48,000 compounds went through this assay and about 13,000 (27%) showed an effect of 50% or more. The list shows a part of the results.

system: Wolbachia pipientis; assay: Anti-Wolbachia Cell-Based Screen; format: functional; set-up: scale not given: in the data most compounds retested in dose-response had high values; settings: 5 µM

Structure (SMILES)	Percent Effect [%]
Cc1nnc(CN(Cc2ccc3c(c2)OCO3)C2CCCCC2)o1	129.8
CNS(=O)(=O)c1ccc(C(=O)N2CCCC2Cc2ccccc2)o1 (stereo unspecified)	9.44
Cc1cc(C(=O)N2CCC(O)(Cn3ccc4ccncc43)CC2)on1	111.8
CCN(CC)CCn1cc(NC(=O)c2ccccc2OC)cn1	7.312
CN1CC[C@H](N(Cc2ccccc2)CC2CC2)C[C@H](O)C1	101.2
Cn1cc(CN2CC[C@@H]3[C@@H]2CCN3Cc2ccc3c(c2)OCO3)cn1.O=C(O)C(F)(F)F.O=C(O)C(F)(F)F	-8.648
COc1ccc(CCC(=O)N2CCNCC2C(=O)N2CCOCC2)cc1 (stereo unspecified)	109
CCCSCC(=O)N1C[C@@H]2CC[C@H](C1)N(Cc1ccccn1)C2=O	6.181
Cc1oncc1C(=O)N1CCC(O)(CN2CCOCC2)C(C)(C)C1 (stereo unspecified)	29.5
O=C(N[C@@H]1CN(Cc2ccc(F)c(F)c2)C[C@H]1O)c1cscn1	124.1
CC(CCc1ccccc1F)C(=O)NS(=O)(=O)N(C)C(C)C (stereo unspecified)	-0.5241
CN(C)[C@@H]1CCN(c2ncccn2)[C@H]1Cc1ccccc1	-9.311
Cc1nn(CC(=O)N2CCN(Cc3cccnc3)CC2)c(C)c1Cl	2.693
COCCNC(=O)NC(C)COc1ccc(F)cc1F (stereo unspecified)	119.4
COc1c(C)cnc(CNC(=O)CCOCC(C)C)c1C	11.08
CNc1nc2c(s1)C(=O)CN(C(=O)[C@@H](N)Cc1cccc(OC)c1)C2	113.9
O=C(c1ccsc1)N1CC[C@H]2C[C@@H](c3nnc(C4CC4)o3)O[C@@H]2C1	4.587
O=C(NC1CC1)C1CCCN(c2cc(-n3cncn3)ncn2)C1 (stereo unspecified)	-0.5146
CSc1nsc(NC(=O)N2CCc3ccccc3C2)n1	111
CCn1nc(C)c(NC(=O)c2cc(NC(=O)C(C)C)n(C)n2)c1C	2.528
Cc1cc(C)c(CNC(=O)N2CCCC2c2ccccn2)c(=O)[nH]1 (stereo unspecified)	93.91
Cc1cccc(CN(C(=O)CS(C)(=O)=O)C(C)C)c1	-6.499
O=S(=O)(Cc1ccc(F)c(Cl)c1)NC(CO)c1ccco1 (stereo unspecified)	-13.92
COc1cc2c(cc1OC)S(=O)(=O)N(Cc1ccccc1)C2=O	-12.48

Structure (SMILES)	Percent Effect [%]
O=C1CC(NCc2cnc(-c3cccs3)nc2)CN1c1ccccc1 (stereo unspecified)	9.928
Cc1cc(N2CCCN(C(=O)Cc3cc(F)cc(F)c3)CC2)ccn1	-40.46
CS(=O)(=O)NC[C@H]1OC[C@@H]2CCN(CCc3ccccc3)C[C@@H]21.O=C(O)C(F)(F)F	101.5
Cc1cc(NC2CCCN(Cc3ccc(F)cc3)C2)n2nc(C)cc2n1 (stereo unspecified)	43.11
CCS(=O)(=O)NCCNc1cc(-n2cccc2)ncn1	9.537
Cc1cccc(C)c1OC1CN(Cc2cnc(N3CCCC3)nc2)C1	1.788
CC(C)(C)OC(=O)N1CC(=O)N(CCc2ccccc2)CC(O)C1 (stereo unspecified)	114.6
CN(CC(O)CO)c1nc(-c2cccnc2)nc2c1CCNC2 (stereo unspecified)	5.807
CN(C)c1cc(CNC(=O)c2cnccn2)ccn1	139.9
NCC(c1ccc(Cl)cc1)N1CCc2sccc2C1 (stereo unspecified)	85.2
CC(C)NC(=O)CC(C)NC(=O)N(C)Cc1cc(Cl)cn1C (stereo unspecified)	-3.888
Cn1cc(C2CCCN2C(=O)CCn2ccc3ccccc32)cn1 (stereo unspecified)	20.59
CCS(=O)(=O)N1CCC2(CC(=O)N(c3cnn(C)c3)C2)C1 (stereo unspecified)	-4.174
Cc1nccc([C@H]2C[C@@H]3CCN(S(=O)(=O)C4CC4)C[C@H]3O2)n1	101.1
COc1ccc(OC)c(C2C3=C(COC3=O)Nc3[nH]nc(C)c32)c1 (stereo unspecified)	5.984
C[C@H](NS(C)(=O)=O)C(=O)NCc1cc(-c2ccco2)n(CC(F)(F)F)n1	97.84
CCSc1cc(C(=O)NCc2ccccc2O)ccn1	-4.116
CC(C)NC(=O)O[C@H]1COCCN(c2nc3ccccc3s2)C1	11.5
Cn1cnnc1C1CCCN(C(=O)NCc2ccc3c(c2)OCO3)C1 (stereo unspecified)	-7.5
O=C(CCNc1ncccn1)NCc1cccc(OC(F)F)c1	-10.33
c1cncc(CN2CCC(c3n[nH]c(C4CC4)n3)CC2)c1	10.48
c1nc2n(n1)CC(NCc1nc(-c3ccsc3)no1)CC2 (stereo unspecified)	-6.7
CCN1CCC2(CC1)CC(NC(=O)c1csnn1)c1ccccc1O2.O=C(O)C(F)(F)F (stereo unspecified)	-74.83
CCN(CC)C(=O)c1nnc2ccc(N3CCOCC3)cc2n1	-10.33

Structure (SMILES)	Percent Effect [%]
CC(=O)N1CCC(N[C@@H]2CC[C@@H]2NS(=O)(=O)c2cccnc2)CC1	-3.734
CNc1cccc(C2CCCN(C(=O)c3ccncc3)C2)n1 (stereo unspecified)	-7.86
Cn1c(NCCC(=O)N2CCCC2)c(C#N)c(=O)n(C)c1=O	17.52
CC(C)COC(=O)N1CC(=O)N(CCc2ccccc2)CC(O)C1 (stereo unspecified)	128.8
O[C@H]1COCCN(Cc2cccc3c2OCO3)C1	-4.774
COCCOC1CCN(C(C(=O)O)c2ccc(OC)c(F)c2)CC1 (stereo unspecified)	107.6
CCC(CN1CCCCC1)NC(=O)C1(c2cccc(F)c2)CC1.O=C(O)CC(O)(CC(=O)O)C(=O)O (stereo unspecified)	128.4
CN1CC(=O)N(c2cccc(F)c2)CC12CCN(Cc1ccncc1)C2.O=C(O)C(F)(F)F.O=C(O)C(F)(F)F (stereo unspecified)	-24.86
OCC(O)CSCc1nnc(-c2ccc(Cl)cc2)o1 (stereo unspecified)	-3.672
CN(C)[C@@H]1CCN(c2ncc(F)cn2)[C@H]1Cc1ccccc1.O=C(O)C(F)(F)F.O=C(O)C(F)(F)F	3.414
CCc1nnc(CN(C)c2cc(C)nc3c(C)c(C)nn23)o1	7.383
CCC(=O)N1CCN(C)C(=O)C(Cc2ccccc2-c2cccs2)C1 (stereo unspecified)	157.1
CCCNC(=O)CCNC(=O)c1ccccc1N1CCOCC1	6.654
CCN1Cc2cc3c(cc2NCCC1=O)OCO3	124.2
CC(C)c1cc(NCC2(N3CCOCC3)CCCCC2)ncn1	-13.37
CC(O)CN(C)C(=O)CCNC(=O)OC(C)(C)C (stereo unspecified)	96.59
CN(C)CCN1CCOCC2(C1)CN(Cc1ccco1)CCO2.O=C(O)C(F)(F)F.O=C(O)C(F)(F)F.O=C(O)C(F)(F)F (stereo unspecified)	27
Cc1cccc(-n2nc(CC(C)C)nc2CCn2ccc(=O)[nH]c2=O)c1	22.44
CS(=O)(=O)CCC(=O)Nc1ccsc1	-22.38
Cc1ccccc1C(=O)NC1CCN(c2cnn(C)c2)C1=O (stereo unspecified)	-0.04337
Cc1cc(-n2cncn2)ccc1C(=O)N(CC(F)(F)F)C(C)C	-3.659
Cc1ccccc1C(=O)NC[C@@H]1CCN(C(=O)c2cccn2C)C[C@H]1O	2.167
CC1N(c2cnn(C)c2)C(=O)COC12CCN(Cc1ccoc1)CC2 (stereo unspecified)	110.5
CC1CCc2n[nH]c(C(=O)NCCc3ccco3)c2C1 (stereo unspecified)	14.64

Structure (SMILES)	Percent Effect [%]
CCc1nnsc1C(=O)NC1CCN(CCOc2ccc(Br)cc2)CC1	-5.495
CC(=O)N1CC[C@H]2CC(=O)N(CCc3c[nH]cn3)CC[C@H]2C1	10.36
COc1ccc(-n2nnc(C(=O)NCC3CCCCC3)n2)cc1	-6.383
O=C1Nc2ccccc2CNC12CCN(CC1CC1)CC2	106.1
Cl.Cn1ncc2c1CCCC2NCc1cc(Br)cs1 (stereo unspecified)	7.416
CCCc1cc(N2CCC(N[C@H]3CC[C@H](O)CC3)CC2)nc(C)n1	-4.932
COC(=O)c1ccc2nc(CO[C@H]3CN(CC4CC4)C[C@H]3F)[nH]c2c1	5.552
O=C(c1nc(COc2ccc3c(c2)OCO3)no1)N1CCCC1	8.865
Cc1ccc(C(=O)NCc2ccnc(N3CCN(C)CC3)c2)cn1	-19.75
CCOC(=O)N1CCN(c2nc(NC)c3ccccc3n2)CC1	-5.868
Cc1ccc(N[C@@H]2CN(Cc3cc(C)on3)C[C@@H]3CCCO[C@@H]32)nn1.O=C(O)C(F)(F)F.O=C(O)C(F)(F)F	92.65
COc1ccc(F)cc1CSCC(=O)N(C)C1CC1	-12.98
COCCN1CCC(CNC(=O)Nc2ccc(-c3ccccc3)cc2)C1 (stereo unspecified)	-0.2028
Cc1ccc(CN(C)Cc2nc3ccc(F)cc3[nH]2)cn1	92.16
Cc1nsc(C(=O)N2CCc3ccccc3C2)n1	14.75
CNc1cc(C)nc(N2CCC3(CC2)[C@H](O)C[C@@H]3OC)n1	12.2
CCc1nc(NC2CCCN(C(=O)C3CC3)C2)c2cnn(C)c2n1 (stereo unspecified)	100.4
Cc1cccc(C(=O)N2C[C@@H]3OCCN(c4ncccn4)[C@@H]3C2)n1.O=C(O)C(F)(F)F.O=C(O)C(F)(F)F	-4.674
Cn1cnc2c1C(C(=O)N1CCCC1)N(S(C)(=O)=O)CC2 (stereo unspecified)	3.413
CCC(CNC(=O)c1nc(=O)[nH][nH]1)Oc1ccccc1C(F)(F)F (stereo unspecified)	-3.223
CC(=O)NC[C@]1(O)CCN(C(=O)c2ccc3c(c2)OCO3)C[C@H]1O	124.1
Cn1c(=O)n(C)c2nc(Cl)c(CC(=O)c3ccccc3)n2c1=O	119.1
CC(C)(C)OC(=O)N1CCC[C@H](NCc2cc[nH]c2)C1	-5.919
CC1CCCCN1C(=O)CN1CCN(c2ccc3nncn3n2)CC1 (stereo unspecified)	-2.497
